# From PubChem BioAssay
# In the library only some 6% were active in any assay of this set; here they are far more common.
# D1 PAM: Potentiators of Human D1 Dopamine Receptor: qHTS. AID 504651, 2011. D(1A) dopamine receptor (Homo sapiens), P21728. HEK293 TREx D1 cells, calcium flux, dopamine EC20 potentiation. 360,000 compounds, 0.036% hits. potentiation, % at 10 µM; in the data active means potentiation above about 30%; further: 0% is about no effect
# Target sequence (P21728 whole entry, looked up): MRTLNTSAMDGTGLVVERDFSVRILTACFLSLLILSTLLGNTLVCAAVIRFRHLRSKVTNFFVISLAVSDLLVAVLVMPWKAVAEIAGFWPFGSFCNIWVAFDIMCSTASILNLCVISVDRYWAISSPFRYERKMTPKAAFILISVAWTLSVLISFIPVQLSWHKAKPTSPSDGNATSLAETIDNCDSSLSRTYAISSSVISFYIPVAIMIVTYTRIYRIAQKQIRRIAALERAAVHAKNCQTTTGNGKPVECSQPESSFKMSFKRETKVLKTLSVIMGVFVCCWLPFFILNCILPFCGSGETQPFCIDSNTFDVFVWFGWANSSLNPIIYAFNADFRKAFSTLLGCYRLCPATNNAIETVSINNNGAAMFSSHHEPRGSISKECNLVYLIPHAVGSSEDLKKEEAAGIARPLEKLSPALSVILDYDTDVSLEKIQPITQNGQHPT
# D3 antag: qHTS of D3 Dopamine Receptor Antagonist: qHTS; AID 652054, 2013; D3R cells, DiscoveRx beta-arrestin luminescence, antagonist mode; stronger effect = lower value; max response, negative = inhibition, %; 360,000 compounds, 2.5% hits; in the data active means max response below about -50%; further: on the % scale 0 is the no-effect control and ±100 the full control effect
#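 Cells expressing the human receptor were seeded at 1500 cells/well, incubated overnight at 37 degrees C in 5% CO2, then exposed to library compounds with dopamine controls for 90 minutes at 37 degrees C before luminescent detection.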
# D1 antag: Antagonist of Human D 1 Dopamine Receptor: qHTS. HEK293 TREx D1 cells, calcium flux, dopamine EC80; stronger effect = lower value. activity change, negative = inhibition, % at 10 µM. 360,000 compounds, 3.2% hits. AID 504652, 2011; in the data active means activity change below about -30%; further: on the % scale 0 is the no-effect control and ±100 the full control effect
#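 Compound effects on dopamine-evoked calcium signalling were measured in tetracycline-induced HEK293 Trex D1 cells. Dopamine at EC80 followed a 180 s compound pre-read, and fluorescence was tracked kinetically for 180 s more.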
# D3 ag: qHTS of D3 Dopamine Receptor Agonist: qHTS. D(3) dopamine receptor (Homo sapiens), P35462. D3R DiscoveRx beta-arrestin cells, luminescence, 90 min. max activation, %. 410,000 compounds, 0.58% hits; in the data active means max activation above about 30%; further: 0% is about no effect
#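 Cells at 1500/well, incubated overnight, then treated with pinned compounds (dopamine as control) for 90 min at 37 degrees C. DiscoveRx reagent added for 30 - 60 minutes at room temperature; luminescence read.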
# D1 ag: Allosteric Agonists of the Human D1 Dopamine Receptor: qHTS; D(1A) dopamine receptor (Homo sapiens), P21728; HEK293 T-REx D1 cells, calcium flux, agonist mode; activation, % at 2 µM; 360,000 compounds, 1% hits; in the data active means activation above about 30%; further: 0% is about no effect
#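 Inducible HEK293 T-REx D1 cells, force-coupled to calcium signalling, were plated at 4000 cells/well with tetracycline and held overnight at 30 C. After no-wash calcium dye loading, compound-evoked calcium rise over 180 s flagged agonists.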
# Numbers without * were called inactive; ? = inconclusive; . = no result shown; ! = not active in a repeat.
SMILES,D1 PAM,D3 antag,D1 antag,D3 ag,D1 ag
COc1cc2c(cc1OC)CN(Cc1ccc(F)cc1)CC2,-2.1,-30.0,-4.8,-27.2,1.0
Oc1c(C(Nc2ccccn2)c2cccnc2)cc(Cl)c2cccnc12 (stereo unspecified),5.5,-121.2*,-2.8,-4.6,6.7
Fc1ccc(CN2CCCN(Cc3nc(-c4ccc5c(c4)OCO5)no3)CC2)cc1,-2.6,0.2,-22.4,-5.3,4.7
CC(C)(C)N=C1NN=C(c2ccc(Cl)cc2)CS1,-11.3,-8.2,-40.4*,-10.7,-0.1
COC(=O)c1ccc(NS(=O)(=O)c2ccc3c(c2)n(C)c(=O)c(=O)n3C)cc1,0.6,.,2.0,-7.4,-2.4
O=C1CCCN1CCCNC(=S)Nc1ccc(Nc2ccccc2)cc1,-2.4,5.2,0.4,15.0,5.0
CC(C)C(=O)N1CCN(c2ccc(NC(=O)c3ccco3)cc2Cl)CC1,.,9.5,3.7,5.7,11.7
O=C(Nc1ccc2c(c1)CCCN2C(=O)c1cccs1)c1c(F)cccc1Cl,-9.0,1.1,-44.1*,4.7,1.2
CN(C)CCCn1c(=O)n(CCc2ccccc2)c(=O)c2c3c(sc21)CCCCC3,-4.3,-2.6,2.1,-20.7,2.0
O=C(Nc1ccccc1)c1nn(-c2ccccc2)c(=O)cc1C(F)(F)F,-3.3,-50.4*,21.4,3.0,2.9
CCOC(=O)[C@H]1[C@H]2COc3ccc(OC)cc3[C@@H]2N2C(=O)CN(CCc3c[nH]c4ccccc34)C(=O)[C@@]12C,4.5,-3.5,.,58.0*,1.0
Cc1ccc(-n2c(SCc3nc(-c4ccccc4C)no3)nnc2-c2ccncc2)cc1C,-0.7,.,-33.9*,0.5,12.9
O=C(CNc1cccc(S(=O)(=O)N2CCCCCC2)c1)Nc1cccc([N+](=O)[O-])c1,-10.8,-6.0,-32.3*,0.7,8.2
CC(C)(C)C1CCc2c(sc(NC(=O)CSc3ncn[nH]3)c2C#N)C1 (stereo unspecified),3.5,21.2,17.0,35.6*,1.0
COc1cc(CNC(=O)Nc2nc(C(N)CCc3ccccc3)cs2)cc(OC)c1OC (stereo unspecified),.,0.0,.,-10.0,.
Cc1cc(C)c2c(CC(=O)Nc3nnc(C(C)C)s3)coc2c1,3.1,.,1.9,10.9,1.6
CCN(CC)CCNc1ccnc2cc(Cl)ccc12,-0.9,-79.7*,1.9,-29.7,2.5
CN(c1ccc(OCC(=O)OCC(=O)Nc2ccc(Br)cc2)cc1)S(=O)(=O)c1cccs1,-6.2,25.5,-11.3,4.2,6.3
C[C@H](NC(=O)[C@H]1N2C(=O)c3ccccc3C2SC1(C)C)C(=O)N1CCC[C@H]1C(=O)O (stereo partly specified),0.0,14.8,2.4,7.6,1.0
CCC(=O)N1c2ccccc2CC1C(=O)NCCN1CCN(c2ccccc2F)CC1 (stereo unspecified),-1.1,.,-3.5,-24.5,-0.7
O=S(=O)(c1ccc(Cl)cc1)N1CCN(C(=S)Nc2ccc(F)c(Cl)c2)CC1,-6.3,-20.5,-36.7*,-10.4,14.8
CC(=O)Nc1ccc(NC(=O)CSc2nnc(NC(=O)c3ccccc3F)s2)cc1,.,15.5,.,6.2,.
O=C(CCC(=O)N/N=C/c1ccc(Br)s1)NCc1ccccc1,-8.1,13.2,-11.4,1.0,0.2
COCCn1c(=NC(=O)c2ccc3c(c2)OCCO3)sc2cc(C(=O)OC)ccc21,2.5,.,4.4,14.9,0.9
CCOc1ccc(C2=C/C(=C/c3cccnc3)C(=O)O2)cc1,-2.0,-4.1,-13.6,-2.5,65.2*
SMILES,D1 PAM,D3 antag,D1 antag,D3 ag,D1 ag
CC(C)CNC(=O)C1(C)CCCN1C(=O)c1cccnc1 (stereo unspecified),.,?,.,-3.2,.
Cc1ccccc1/C=C/C1=NCCN1,-7.5,?,-43.0*,0.0,-0.3
Cc1ccc(-n2nc(C(=O)Nc3ccc(F)cc3Cl)c(=O)n(C)c2=O)cc1,-2.2,.,7.3,3.9,3.4
COc1ccc(C2/C=C\CN(C(=O)C3CCCC3)[C@H](Cc3ccccc3)C(=O)N2Cc2ccc(F)cc2)cc1 (stereo partly specified),8.6,-67.6*,-37.0*,-22.0,4.7
CN1CCN(c2ccc(NC(=O)CSc3nnnn3-c3ccccc3F)cc2)CC1,-13.6,6.3,-45.6*,-1.0,4.0
O=C(OCCN1CCCCC1)c1c[nH]c2ccccc12,-1.9,-56.9*,-12.6,0.0,5.6
Cc1cc2c(C)nc(-c3ccccc3)nc2o1,-6.4,2.1,-50.0*,0.9,-0.4
Cc1ccc(C(=O)NNC(=S)NC(=O)c2ccc(Cl)cc2Cl)cc1,1.9,10.6,4.4,14.1,153.6*
CCN(CC)c1nc(NN)nc(Nc2ccc(C)c(Cl)c2)n1,.,-79.4*,.,-2.6,.
CN1[C@@H]2CC[C@H]1CC(NC(=O)n1c(=O)[nH]c3ccccc31)C2 (stereo partly specified),.,.,.,-10.9,.
CCN1CCc2c(sc(NC(=O)c3ccc(S(=O)(=O)N(C)c4ccccc4)cc3)c2C(=O)NC)C1,7.0,17.9,4.6,-6.6,175.0*
COc1ccc(CNC(=O)CN(CCC(C)C)S(=O)(=O)c2ccc3c(c2)OCCO3)cc1,-3.0,12.1,-32.3*,3.1,4.5
CS(=O)(=O)NCC(c1ccco1)N1CCN(c2ccccc2)CC1 (stereo unspecified),-2.0,.,.,-17.7,4.6
Cc1ccc([N+](=O)[O-])cc1NC(=O)CCSc1ccc(Cl)cc1,-9.2,-22.9,-41.8*,-21.2,34.2*
O=C(Nc1ccc(Br)c2cccnc12)c1cccc2ccccc12,3.5,.,-1.7,8.9,0.8
Cc1nn(C(C)C)c(C)c1CN1CCC(C(=O)Nc2cccc(-c3cccc(F)c3)c2)CC1,-7.0,-53.4*,8.0,-18.6,31.5*
Clc1ccccc1CSc1nnc(Cn2cnc3ccccc32)n1-c1ccccc1,0.1,-16.5,-82.3*,-0.7,2.3
COc1ccc(C(=O)CCN2CCN(c3ccccc3F)CC2)cc1,-10.9,-98.9*,.,-10.2,4.1
CCOc1cccc(-c2c(C(=O)N/N=C(\C)c3cccs3)nnn2-c2nonc2N)c1,12.3,13.1,39.6,0.4,94.9*
O=C(COC(=O)C1CC(=O)N(C2CCCCC2)C1)c1ccc(F)cc1 (stereo unspecified),-3.1,-57.7*,-12.1,-6.9,6.7
CCS(=O)(=O)N1CC(=O)N(c2cc(C)ccc2C)C(C)(C(=O)NC2CCCCC2)C1 (stereo unspecified),0.6,.,-2.4,0.6,0.7
C=CCNC(=O)c1ccc(CN2CCC(Cc3ccccc3)CC2)cc1,-12.3,?,-58.3*,-25.7,6.4
COc1cc(C(=O)NCCCN2CCCC2=O)ccc1OCc1ccc(Cl)cc1Cl,-10.1,-6.8,-16.3,1.1,38.3*
